T cruzi growth-1 – inhibitors of T. cruzi proliferation; actives 5.9% (n = 77,000); T. cruzi beta-gal in NIH3T3, GalScreen luminescence, 90 h; inhibition, % at 8.34 µM;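 active = mean inhibition above about 93%, with at least 55% of replicates each passing it, limit read from the data, passing the limit was not always enough; inconclusive = only one of those two conditions holds; inactive = neither condition holds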
C diff HTS – inhibitors of Clostridium difficile growth | Clostridium difficile clinical isolate growth, OD600, 24 h; active compounds read low | growth activity, negative = inhibition, % at 16 µg/mL (by protocol) | actives 0.25% (n = 86,000);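 active = mean growth activity at or below -80% and every replicate also at or below -80%; inconclusive = mean at or below -80% but some replicate above -80%; inactive = mean growth activity above -80%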;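 note: 0% = DMSO wells and -100% = levofloxacin 16 µg/mL wells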
Pf Dd2 growth – inhibitors of Plasmodium falciparum Dd2 growth | P. falciparum Dd2 growth, SYBR Green, 72 h; active compounds read low | AID 1159554 | activity change, % at 10 µM | actives 2.3% (n = 94,000); in the data active = activity change below about -80%; inconclusive = no clear call, values can overlap the other calls
T cruzi growth-2 – Trypanosoma cruzi proliferation inhibition; actives 72% (n = 5,600); inhibition, % at 8.35 µM; shares compounds with T cruzi growth-1; T. cruzi beta-gal in NIH3T3, GalScreen luminescence, 90 h;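 active = mean replicate inhibition above about 95% and at least 55% of replicates individually reaching it, limit read from the data; inconclusive = only one of the two criteria is met; inactive = neither criterion is met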
T cruzi growth-3 – inhibitors of T. cruzi proliferation; shares compounds with T cruzi growth-1; T. cruzi beta-gal in NIH3T3, GalScreen luminescence, 90 h; inhibition, % at 2.09 µM; actives 21% (n = 5,600);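 active = mean inhibition above about 95%, with at least 55% of replicates also reaching it, limit read from the data; inconclusive = meets just one of the two conditions; inactive = meets neither condition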;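 note: plate controls were neutral control median for no effect and positive control median for full effect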
3T3 cytotox – kills mouse NIH/3T3 fibroblasts; shares compounds with T cruzi growth-1; NIH/3T3 viability, CellTiter-Glo ATP luminescence, 90 h; cytotoxicity (signal decrease), % at 8.35 µM; actives 14% (n = 5,600);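 active = mean signal decrease across replicates above about 35% based on untreated-well scatter, with enough replicates individually passing, limit read from the data; inconclusive = no rule stated though some were filed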;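 note: 0% = median of neutral control wells and 100% = median of positive control wells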
NIH3T3 tox 2 – kills mouse NIH/3T3 fibroblasts; shares compounds with T cruzi growth-1; NIH/3T3 viability, CellTiter-Glo ATP luminescence, 90 h; inhibition, % at 24.9 µM; actives 56% (n = 5,600); AID 651744;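 active = mean loss of cell viability signal at or above a set limit, and enough replicates individually reaching it; inconclusive = meets only the mean limit or only the replicate share; inactive = meets neither condition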;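 note: 0% = median of neutral control wells and 100% = median of positive control wells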
An asterisk follows results filed as active; ? = inconclusive; / = no result given. Most compounds without a hit are left out; they make up all but 6.7% or so of the library.

SMILES | T cruzi growth-1 | C diff HTS | Pf Dd2 growth | T cruzi growth-2 | T cruzi growth-3 | 3T3 cytotox | NIH3T3 tox 2
C[C@@H]1CCCCO[C@@H](CN(C)C(=O)Nc2ccc(C(F)(F)F)cc2)[C@H](C)CN([C@H](C)CO)C(=O)c2cc(NC(=O)c3ccncc3)ccc2O1 | 77 | 7 | -7 | / | / | / | /
O=C(Nc1cccc(Cl)c1)N1C[C@@H]2[C@H](c3ccccc31)[C@@H](CO)N2C(=O)C1CC1 | 35 | -1 | 4 | / | / | / | /
CNC[C@@H]1Oc2ncc(C#CC3CCCC3)cc2C(=O)N([C@@H](C)CO)C[C@@H]1C | 96 | 4 | -31 | / | / | / | /
N#C[C@@H]1[C@@H](c2ccc(C3=CCCC3)cc2)[C@H](CO)N1C(=O)C1CCC1 | 77 | 0 | 31 | / | / | / | /
C[C@@H]1CN([C@@H](C)CO)S(=O)(=O)c2ccc(Br)cc2O[C@H]1CN(C)Cc1cccc(F)c1 | ? | 29 | -25 | 98* | 92 | 53* | 107*
C[C@@H]1CN([C@@H](C)CO)S(=O)(=O)c2ccc(C#C[C@@H](C)O)cc2O[C@H]1CN(C)Cc1ccccc1 | 56 | -6 | -45 | / | / | / | /
Cc1noc(C)c1NC(=O)N1C[C@@H](O)COC[C@H]2O[C@@H](CC(=O)NCC3CC3)CC[C@@H]21 | ? | -1 | / | -14 | 11 | -19 | -16
N#C[C@H]1[C@H](c2ccc(C#Cc3ccccc3F)cc2)[C@@H](CO)N1C(=O)C1CC1 | 102* | -5 | -48 | 100* | 100* | 12 | 3
COc1ccc(NC(=O)N(C)C[C@@H]2Oc3ccc(NC(=O)Nc4c(C)noc4C)cc3CC(=O)N([C@@H](C)CO)C[C@H]2C)cc1 | 3 | 2 | 26 | / | / | / | /
CCC(=O)N1CCCCN2[C@H](CO)[C@@H](c3ccc(C#Cc4ccccc4F)cc3)[C@@H]2C1 | ? | -5 | -13 | 101* | 53 | 21 | 104*
C[C@H]1CN([C@@H](C)CO)S(=O)(=O)c2ccc(C3=CCCC3)cc2O[C@H]1CN(C)Cc1ccccc1 | 97* | 14 | -40 | 96* | 92 | ? | 107*
O=C(C[C@H]1CC[C@H]2[C@@H](COC[C@@H](O)CN2Cc2cc(F)ccc2F)O1)N[C@@H]1CCN(Cc2ccccc2)C1 | 99* | 6 | -73 | 70 | 66 | -5 | -9
C[C@H]1CN([C@@H](C)CO)C(=O)c2cccc(NC(=O)c3nc4ccccc4s3)c2O[C@@H]1CN(C)C(=O)Nc1ccc(C(F)(F)F)cc1 | 82 | 11 | -56 | / | / | / | /
O=C(C[C@H]1C=C[C@H](NC(=O)Nc2ccc(C(F)(F)F)cc2)[C@H](CO)O1)NCc1cc(F)cc(F)c1 | -8 | 4 | -1 | / | / | / | /
Cc1ccc(S(=O)(=O)Nc2ccc3c(c2)C(=O)N([C@@H](C)CO)C[C@H](C)[C@H](CN(C)C(=O)c2ccccc2)OCCCC[C@@H](C)O3)cc1 | 7 | 3 | -11 | / | / | / | /
CCC(=O)N1CCCCN2[C@H](CO)[C@H](c3ccc(-c4cccc(C(=O)N(C)C)c4)cc3)[C@H]2C1 | 101* | -1 | 18 | 77 | 16 | -11 | 19
C[C@H]1CN([C@@H](C)CO)C(=O)c2cc(NC(=O)CCCN(C)C)ccc2O[C@H]1CN(C)C(=O)NC1CCCCC1 | 7 | -1 | -10 | / | / | / | /
CCS(=O)(=O)Nc1ccc2c(c1)C(=O)N(C)[C@@H]1CC[C@@H](CC(=O)NCCOC)O[C@H]1CO2 | 4 | 28 | / | / | / | / | /
Cc1noc(C)c1S(=O)(=O)Nc1ccc2c(c1)C(=O)N([C@H](C)CO)C[C@@H](C)[C@H](CN(C)Cc1ccc(C(F)(F)F)cc1)OCCCC[C@H](C)O2 | 95 | 9 | -57 | / | / | / | /
CN1c2ccc(C#Cc3cccnc3)cc2[C@H]2[C@H](CCN2S(=O)(=O)c2ccc(F)cc2)[C@H]1CO | 97* | -4 | ? | 102* | 111* | 37* | 42*
C[C@@H]1CN([C@@H](C)CO)C(=O)c2cc(NC(=O)C3CCCCC3)ccc2O[C@@H](C)CCCCO[C@@H]1CN(C)S(=O)(=O)c1ccccc1 | 38 | -2 | -51 | / | / | / | /
C[C@H]1CN([C@@H](C)CO)C(=O)c2cc(NC(=O)Nc3cccc4ccccc34)ccc2O[C@H]1CN(C)Cc1ccc(Cl)c(Cl)c1 | ? | 0 | -13 | 96* | 74 | 7 | 8

Source: PubChem BioAssay (Broad Institute)
